# High-throughput results (PubChem)
# HP1b chromo inh: HTS for Inhibitors of HP1-beta Chromodomain Interactions with Methylated Histone Tails. Chromobox protein homolog 1 (Homo sapiens), P83916. AlphaScreen HP1-beta / biotin-H3K9me3 peptide binding. Potency, µM (doses to about 114 µM), for the others: at the highest dose activity change, negative = inhibition, most hits filed as inhibitors. hit rate 0.56% among 390,000. AID 540317, 2011; also: nearly all actives have a fitted effect of over 70% in size
# Target sequence (P83916 whole entry, looked up): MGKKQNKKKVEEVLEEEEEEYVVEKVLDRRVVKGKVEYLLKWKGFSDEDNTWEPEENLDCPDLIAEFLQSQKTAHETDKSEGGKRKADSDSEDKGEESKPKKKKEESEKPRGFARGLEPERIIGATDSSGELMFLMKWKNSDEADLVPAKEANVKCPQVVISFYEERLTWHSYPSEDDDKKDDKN
#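 Compound inhibition of the preformed complex between 50 nM HP1-beta and 50 nM biotinylated H3K9me3 peptide was read by AlphaScreen. Buffer was PBS pH 7.4 with 0.01% Tween-20. Incubations ran 30 min at room temperature, with 10 ug/mL donor/acceptor beads.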
# G9a inh: qHTS Assay for Inhibitors of Histone Lysine Methyltransferase G9a; hit rate 8.8% among 350,000; G9a H3K9 monomethylation, AlphaScreen, 2 h; Potency, µM (doses to about 102 µM), for the others: at the top dose activity, negative = inhibition, usual class: inhibitors; also: % is scaled to controls: 0 for no effect and ±100 for the full control effect; nearly all actives have a fitted effect of over 75% in size
# Target sequence (Q96KQ7 913-1193 limits assumed): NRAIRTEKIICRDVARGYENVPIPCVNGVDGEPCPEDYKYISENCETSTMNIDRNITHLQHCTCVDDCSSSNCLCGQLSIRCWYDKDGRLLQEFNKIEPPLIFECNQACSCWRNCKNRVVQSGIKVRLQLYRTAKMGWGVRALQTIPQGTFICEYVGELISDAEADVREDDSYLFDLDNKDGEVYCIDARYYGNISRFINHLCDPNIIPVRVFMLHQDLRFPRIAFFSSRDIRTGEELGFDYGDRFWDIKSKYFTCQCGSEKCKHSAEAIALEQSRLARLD
#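 Chemiluminescent proximity detection of H3K9 monomethylation, read after 10 min bead incubation in the dark. Reaction: 20 nM G9a, 500 nM biotin-H3K9 peptide, 20 uM SAM cofactor, 2 h, room temperature, following 15 min enzyme-compound preincubation.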
# Sfp inh: qHTS Assay for Inhibitors of Bacillus subtilis Sfp phosphopantetheinyl transferase (PPTase). 4'-phosphopantetheinyl transferase ffp (Bacillus subtilis), Q9F4F7. hit rate 3.5% among 310,000. AID 1490, 2009. Potency, µM, for the others: largest response in the series, negative = inhibition, actives largely listed as inhibitors. Biochemical Sfp PPTase activity, qHTS;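 also: the enzyme is Sfp with the accession as filed and its product quenches rhodamine fluorescence; 0% = enzyme reaction without inhibitor and -100% = no enzyme wells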
#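 Step 1, compound plus 15 nM Sfp-PPTase, 15 min, room temperature. Step 2, add rhodamine-CoA (5 uM) and BHQ-2-YbbR (12.5 uM). Step 3, read 525/598 nm fluorescence at 0 and 30 min.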
# BAZ2B inh: qHTS Assay for Inhibitors of BAZ2B | AlphaScreen BAZ2B-H3K14Ac peptide displacement | Potency, µM (top dose mostly 114 µM), for inactives: top-dose activity change, negative = inhibition, actives largely listed as inhibitors | hit rate 4.4% among 360,000; also: % is scaled to controls: 0 for no effect and ±100 for the full control effect; nearly all actives have a fitted effect of over 60% in size
#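 AlphaScreen luminescence quantifies BAZ2B engagement of H3K14Ac peptide; the protein and biotinylated peptide are both at 50 nM final, buffer PBS pH 7.4 with 0.01% Tween-20, all steps at room temperature.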
# JMJD2A Tudor inh: qHTS Assay for Inhibitors of JMJD2A-Tudor Domain; AlphaScreen JMJD2A-Tudor / H3K4me3 peptide binding; Lysine-specific demethylase 4A (Homo sapiens), O75164; hit rate 4.4% among 390,000; Potency, µM (highest dose often 114 µM), for inactives: at the highest dose activity change, negative = inhibition, actives largely listed as inhibitors; also: % is scaled to controls: 0 for no effect and ±100 for the full control effect; nearly all actives have a fitted effect of over 50% in size
# * = called active by the depositor; ? = inconclusive; . = not tested or not shown; [ ] = remark or other dose. Rows were chosen to be rich in hits. Some 12% of all compounds tested hit in one or more screens of this group. Calls follow the shape of the dose curve; as a rule, active = well fitted curve in the direction sought with a large enough effect; inconclusive = small, poorly fitted or top-dose-only effect, or another doubt; inactive = no such curve, though single readings can be large; an effect the other way counts as inactive or inconclusive. Potency is read from the fitted curve at half-maximal effect.
SMILES,HP1b chromo inh,G9a inh,Sfp inh,BAZ2B inh,JMJD2A Tudor inh
COc1ccc(C2C3=C(CC(C)(C)CC3=O)N(CC(=O)O)C3=C2C(=O)CC(C)(C)C3)cc1OC,49%,71µM*,14%,-19%,9%
CC(=O)Nc1cccc(/C(C)=N/NC(N)=S)c1,-6%,32µM*,35µM*,-13%,-3%
CCC(C)C(NC(=O)OC(C)(C)C)C(=O)NC1COC2CC(n3ccc(NC(C)=O)nc3=O)OC12 (stereo not given),25%,.,11%,.,3%
CC1CCCN(C(=O)C2CCN(CC(C)c3ccccc3)CC2)C1 (stereo not given),?,?,8%,-28%,3.5µM*
CC(C)C[C@H](NC(=O)[C@H](CO)NC(=O)CNC(=O)[C@H](CCCCN)NC(=O)[C@H](CCCN=C(N)N)NC(=O)[C@H](C)NC(=O)[C@H](Cc1ccccc1)NC(=O)[C@@H](N)CCCN=C(N)N)C(=O)N[C@@H](CCCN=C(N)N)C(=O)N[C@@H](CCC(N)=O)C(=O)N[C@@H](CCCCN)C(=O)N[C@@H](CC(N)=O)C(=O)N[C@H](C(=O)O)C(C)C,.,.,11%,.,.
COc1ccc(S(=O)(=O)Nc2ccccc2OC)cc1C,16%,-6%[59 µM],3%,-3%,4%
COc1ccc(OC)c(-c2cc(C(=O)Nc3cnn(Cc4ccc(Cl)cc4Cl)c3)no2)c1,16%,-40%[59 µM],.,1%,-5%
C#CCOc1c(Br)cc(/C=C2/C(=O)ON=C2C)cc1OC,-34%,40µM*,56µM*,-20%,-30%
COc1ccccc1NC(=O)c1ccc(NC(=O)COC(=O)c2cccnc2Cl)cc1,25%,.,.,.,-6%
COc1ccc(-c2cc3nnc(-c4ccccc4)nc3s2)cc1,30%,?,40µM*,-6%,-9%
COc1ccc(NC(=O)c2ccco2)cc1NC(=O)COc1ccc(Cl)c(C)c1,32%,12%[59 µM],.,3%,-2%
O=C(Cc1nc2ccccc2[nH]1)c1cccc([N+](=O)[O-])c1,11%,.,14µM*,?,?
C[C@H]1CCC(=O)N([C@H](COc2ccccc2)Cc2ccccc2)CC1,76%,32µM*,-14%,9%,4%
O=C(c1cc2ccccc2oc1=O)N1CCN(c2ccc(Cl)cc2)CC1,33%,-6%[59 µM],.,0%,1%
O=C(O)c1ccc2nc(-c3ccco3)c(-c3ccco3)nc2c1,?,-123%[12.7 µM],7.9µM*,10µM*,25µM*
CCCOc1ccc(NC(=O)CC2C(=O)N(c3ccc(OCC)cc3)C(=S)N2C2CC2)cc1 (stereo not given),44%,.,9%,-10%,1%
CC(=O)O/N=C1\C(=O)N(Cc2ccc(C)cc2)c2ccccc21,1%,50µM*,6%,-29%,-32%
O=C(Nc1ccc(F)cc1Cl)n1ncc2cc(Cl)ccc21,13%,-8%[59 µM],.,-9%,-7%
CCN(c1ccc(NC(=O)COC(=O)/C=C/c2cccs2)cc1)C(C)C,35µM*,8.9µM*,14%,18µM*,22µM*
Clc1cccc(Cl)c1CN1CCN(c2ncccn2)CC1,65%,.,-22%,-5%,-2%
COc1cc(/C=C/C(=O)O)cc(S(=O)(=O)Nc2ccc3nc(SC)sc3c2)c1OC,14%,40µM*,0%,.,-14%
O=C(O)CSCC(=O)N1N=C2/C(=C/c3ccccc3)CCCC2C1c1ccccc1 (stereo not given),4%,50µM*,0%,-13%,-24%
COc1ccc(C2CC(c3ccccc3)=NN2S(=O)(=O)c2ccccc2)cc1 (stereo not given),32%,.,4%,-4%,-17%
O=C(Nc1ccccc1N1CCOCC1)c1ccc2c(c1)OCCO2,25%,.,19%,-2%,-12%
CC1=C(C(=O)Nc2ccc(F)cc2F)C2(CCCCCC2)OC1=O,36%,-1%[59 µM],.,2%,-21%
Cc1sc2ncn(CC(=O)Nc3cccc(C(F)(F)F)c3)c(=O)c2c1S(=O)(=O)N1CCC(C)CC1,14%,-2%[59 µM],.,2%,-4%
O=c1oc2ccccc2c(Nc2cc3ccccc3cc2O)c1[N+](=O)[O-],-8%,?,-10%,11µM*,?
Cc1ccc(S(=O)(=O)n2ccc3c(OCCOCCNCc4ccc(F)cc4)cccc32)cc1,-3%,?,71µM*,-34%,-32%
COC(=O)c1ccc(-n2c(C)cc(C(=O)CCl)c2C)cc1,7%,?,-42%,?,-29%
